The source of these data is PubChem BioAssay (NCI).

A short description of test [1]: NCI Yeast Anticancer Drug Screen. Data for the rad50 strain (AID 155).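 Also: 0% = growth of vehicle-only cultures of the same strain.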 To be noted: S. cerevisiae rad50 strain growth inhibition, active compounds read high. The method in brief: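 Growth of the mutant yeast was measured after compound exposure and referenced to vehicle-treated cultures.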
Test [2] in a line: NCI Yeast Anticancer Drug Screen. Data for the mec2-1 strain (AID 157). Conditions: S. cerevisiae mec2-1 strain, active compounds read high. The method, boiled down:
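Strain: mec2-1 (DNA repair/cell cycle alteration). Compound exposure, then growth measured; inhibition expressed relative to vehicle.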

The nature of test [3]: NCI Yeast Anticancer Drug Screen. Data for the sgs1 mgt1 strain (AID 161).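 Also: 0% = growth of cultures given vehicle only.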 To be noted: S. cerevisiae sgs1 mgt1 strain, active compounds read high. The method in brief:
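Read-out: growth inhibition vs vehicle controls. Cells: mutant yeast strain deficient in DNA damage repair.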

The nature of test [4]: NCI Yeast Anticancer Drug Screen. Data for the cln2 rad14 strain (AID 165).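 Also: 0% = growth equal to vehicle treated cultures.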 Conditions: S. cerevisiae cln2 rad14 strain, active compounds read high. The method, boiled down: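 Compounds are applied to the cln2 rad14 yeast strain, and growth is then compared with that of vehicle-treated cultures to give inhibition.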
Test [5] in a line: NCI Yeast Anticancer Drug Screen. Data for the bub3 strain (AID 167). Conditions: S. cerevisiae bub3 mutant strain, active compounds read high. The method in brief: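 Whole-cell yeast assay. The mutant strain was incubated with compounds, and growth inhibition was determined by comparison with vehicle-treated cells.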
Test [6] can be described thus: NCI Yeast Anticancer Drug Screen. Data for the mlh1 rad18 strain (AID 175). Conditions: S. cerevisiae mlh1 rad18 strain growth inhibition, active compounds read high. The method in brief: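 Read-out is yeast growth inhibition, calculated against vehicle-only controls. The compound was applied to a strain engineered with DNA damage repair alterations.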
Where [7] appears, read: at 5.0 µM (retest, dose inferred, filed as 0.5).
[8] abbreviates: at 50.0 µM (retest, dose inferred, filed as 5.0).

This is part of a sample that, as a whole, favours compounds with a hit. Of some 79,000 tested, about 15% had one in any assay. A number with no mark means an inactive call. The source made the active and inactive calls. Rule as the data show it: active = growth inhibition above about 70%; inactive = the rest.

In the case of `COC(=O)c1n[nH]c(C(C)C)c1N=NN(C)C`, the growth inhibition in test [1] (setting [7]) is 29%; in test [1] (setting [8]) it was 95% (active); in test [1] (at 50.0 µM), 98.9% (active); in test [2] (setting [7]), -35%; in test [2] (setting [8]) it was 97% (active); in test [2] (at 50.0 µM) it was 99.1% (active). In addition, the growth inhibition is -27% in test [3] (setting [7]); 96% (active) in test [3] (setting [8]); 99% (active) in test [3] (at 50.0 µM); -11% in test [4] (setting [7]); 98% (active) in test [4] (setting [8]); 99% (active) in test [4] (at 50.0 µM). The growth inhibition in test [5] (setting [7]) was -38%; in test [5] (setting [8]), 96% (active); in test [5] (at 50.0 µM), 98.3% (active); in test [6] (setting [7]) it was -77%; in test [6] (setting [8]), 96% (active); in test [6] (at 50.0 µM) it was 99.2% (active).
As for `CC(=O)C(C=O)C(C)=O.CC(=O)CC(C)=O.CC(=O)CC(C)=O.[Ru]`, the growth inhibition in test [1] (setting [7]) was 4%; in test [1] (setting [8]), 59%; in test [1] (at 50.0 µM) it was 36.9%; in test [2] (setting [7]) it was 60%; in test [2] (setting [8]), 98% (active); in test [2] (at 50.0 µM), 97.9% (active). The growth inhibition in test [3] (setting [7]) was 16%; in test [3] (setting [8]), 61%; in test [3] (at 50.0 µM), 50.5%; in test [4] (setting [7]), 0%; in test [4] (setting [8]), 44%; in test [4] (at 50.0 µM), 36%. Moreover, the growth inhibition in test [5] (setting [7]) is -7%; in test [5] (setting [8]) it was 33%; in test [5] (at 50.0 µM) it was -1.3%; in test [6] (setting [7]), 11%; in test [6] (setting [8]), 66%; in test [6] (at 50.0 µM), 52.8%.
Take `Cc1nnc2nc3c(nn12)c1ccccc1n3C`: the growth inhibition is -155% in test [1] (setting [7]); -54% in test [1] (setting [8]); 46.3% in test [1] (at 50.0 µM); -49% in test [2] (setting [7]); -33% in test [2] (setting [8]); 31.8% in test [2] (at 50.0 µM). Also, the growth inhibition in test [3] (setting [7]) was -65%; in test [3] (setting [8]) it was -46%; in test [3] (at 50.0 µM) it was 15.8%; in test [4] (setting [7]), -60%; in test [4] (setting [8]), -44%; in test [4] (at 50.0 µM) it was 75.8% (active). Further, the growth inhibition in test [5] (setting [7]) was -64%; in test [5] (setting [8]), -57%; in test [5] (at 50.0 µM), -0.35%; in test [6] (setting [7]) it was -146%; in test [6] (setting [8]), -77%; in test [6] (at 50.0 µM), 5.45%.
With `NS(=O)(=O)c1ccc(-n2cccc2)cc1`, the growth inhibition in test [1] (setting [7]) was 0%; in test [1] (setting [8]), -4%; in test [1] (at 50.0 µM) it was 10.6%; in test [2] (setting [7]), -2%; in test [2] (setting [8]), -3%; in test [2] (at 50.0 µM) it was -11.3%. Moreover, the growth inhibition in test [3] (setting [7]) is -1%; in test [3] (setting [8]), -3%; in test [3] (at 50.0 µM), -1.6%; in test [4] (setting [7]), 1%; in test [4] (setting [8]), -1%; in test [4] (at 50.0 µM) it was 56.6%. Besides, the growth inhibition in test [5] (setting [7]) was -6%; in test [5] (setting [8]), -7%; in test [5] (at 50.0 µM), 23.5%; in test [6] (setting [7]) it was -2%; in test [6] (setting [8]) it was -3%; in test [6] (at 50.0 µM) it was 7.7%.
For `CC(c1ccc2cccc(F)c2c1)c1ccccc1C(=O)O` (stereo not given), the growth inhibition was 3% in test [1] (setting [7]); 99% (active) in test [1] (setting [8]); 99% (active) in test [1] (at 50.0 µM); 6% in test [2] (setting [7]); 98% (active) in test [2] (setting [8]); 96% (active) in test [2] (at 50.0 µM). Moreover, the growth inhibition in test [3] (setting [7]) is -1%; in test [3] (setting [8]), 96% (active); in test [3] (at 50.0 µM) it was 98.2% (active); in test [4] (setting [7]), 1%; in test [4] (setting [8]), 98% (active); in test [4] (at 50.0 µM), 97.5% (active). Also, the growth inhibition was 0% in test [5] (setting [7]); 97% (active) in test [5] (setting [8]); 93.9% (active) in test [5] (at 50.0 µM); 5% in test [6] (setting [7]); 99% (active) in test [6] (setting [8]); 98.2% (active) in test [6] (at 50.0 µM).
`CC(C)c1ccc(O)c(O)c(=O)c1`: the growth inhibition was 14% in test [1] (setting [7]); 89% (active) in test [1] (setting [8]); 92.8% (active) in test [1] (at 50.0 µM); 9% in test [2] (setting [7]); 63% in test [2] (setting [8]); 94.7% (active) in test [2] (at 50.0 µM). In addition, the growth inhibition in test [3] (setting [7]) is 70% (active); in test [3] (setting [8]) it was 44%; in test [3] (at 50.0 µM) it was 93.8% (active); in test [4] (setting [7]), 18%; in test [4] (setting [8]) it was 26%; in test [4] (at 50.0 µM), 91.7% (active). In addition, the growth inhibition was 7% in test [5] (setting [7]); 79% (active) in test [5] (setting [8]); 93.1% (active) in test [5] (at 50.0 µM); 41% in test [6] (setting [7]); 64% in test [6] (setting [8]); 92.7% (active) in test [6] (at 50.0 µM).
Turning to `O=S(=O)(c1cc(Cl)ccc1Cl)N1CCc2ccccc2C1`, the growth inhibition in test [1] (setting [7]) is 14%; in test [1] (setting [8]), 3%; in test [1] (at 50.0 µM), 16.1%; in test [2] (setting [7]) it was -28%; in test [2] (setting [8]), -13%; in test [2] (at 50.0 µM), -25.6%. The growth inhibition was -1% in test [3] (setting [7]); 12% in test [3] (setting [8]); 25.6% in test [3] (at 50.0 µM); -1% in test [4] (setting [7]); 15% in test [4] (setting [8]); -11.4% in test [4] (at 50.0 µM). In addition, the growth inhibition in test [5] (setting [7]) was 18%; in test [5] (setting [8]) it was 12%; in test [5] (at 50.0 µM), 5%; in test [6] (setting [7]), -17%; in test [6] (setting [8]), -31%; in test [6] (at 50.0 µM), -9.85%.
In the case of `O=P(N=P(c1ccccc1)(c1ccccc1)c1ccccc1)(c1ccccc1)c1ccccc1`, the growth inhibition in test [1] (setting [7]) is 70% (active); in test [1] (setting [8]), 96% (active); in test [1] (at 50.0 µM), 88% (active); in test [2] (setting [7]), 60%; in test [2] (setting [8]), 99% (active); in test [2] (at 50.0 µM), 91.6% (active). Besides, the growth inhibition is 49% in test [3] (setting [7]); 99% (active) in test [3] (setting [8]); 79% (active) in test [3] (at 50.0 µM); 40% in test [4] (setting [7]); 98% (active) in test [4] (setting [8]); 92.5% (active) in test [4] (at 50.0 µM). The growth inhibition is 62% in test [5] (setting [7]); 99% (active) in test [5] (setting [8]); 87.2% (active) in test [5] (at 50.0 µM); 71% (active) in test [6] (setting [7]); 98% (active) in test [6] (setting [8]); 88.7% (active) in test [6] (at 50.0 µM).
Consider `C[n+]1c(/C=C\c2ccccc2)sc2ccccc21`, for which the growth inhibition in test [1] (setting [7]) is 23%; in test [1] (setting [8]) it was 89% (active); in test [1] (at 50.0 µM) it was 82.8% (active); in test [2] (setting [7]) it was 21%; in test [2] (setting [8]) it was 90% (active); in test [2] (at 50.0 µM), 82.3% (active). For the same compound, the growth inhibition in test [3] (setting [7]) is 33%; in test [3] (setting [8]) it was 93% (active); in test [3] (at 50.0 µM), 88.7% (active); in test [4] (setting [7]), 19%; in test [4] (setting [8]), 83% (active); in test [4] (at 50.0 µM), 74.8% (active). The growth inhibition is 7% in test [5] (setting [7]); 86% (active) in test [5] (setting [8]); 76.9% (active) in test [5] (at 50.0 µM); 15% in test [6] (setting [7]); 81% (active) in test [6] (setting [8]); 87% (active) in test [6] (at 50.0 µM).
Consider `CC(C)C1=CC23CCC4C(C)(C(=O)O)CCCC4(C)C2CC1C(C(=O)O)C3C(=O)O` (stereo not given), for which the growth inhibition in test [1] (setting [7]) was 80% (active); in test [1] (setting [8]), 99% (active); in test [1] (at 50.0 µM), 98.4% (active); in test [2] (setting [7]) it was 89% (active); in test [2] (setting [8]) it was 99% (active); in test [2] (at 50.0 µM), 98.1% (active). The growth inhibition in test [3] (setting [7]) was 52%; in test [3] (setting [8]) it was 98% (active); in test [3] (at 50.0 µM), 94.9% (active); in test [4] (setting [7]) it was 86% (active); in test [4] (setting [8]), 99% (active); in test [4] (at 50.0 µM) it was 98% (active). Further, the growth inhibition in test [5] (setting [7]) was 84% (active); in test [5] (setting [8]), 99% (active); in test [5] (at 50.0 µM), 97.6% (active); in test [6] (setting [7]), 88% (active); in test [6] (setting [8]), 98% (active); in test [6] (at 50.0 µM), 96% (active).
